Outcome and AC50 data for 16 molecules are collected here from PubChem BioAssay (EPA / NIEHS).

The target of assay [1] is T1, Estrogen receptor (Homo sapiens) + Estrogen receptor beta (Homo sapiens) (UniProt P03372+Q92731). The assay can be described thus: OT_ER_ERaERb_0480: Odyssey Thera (OT) 8-hour HEK293T Protein-Complementation Assay for Estrogen Receptor-alpha/-beta Heterodimer (AID 2283352). The essentials: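 Human HEK293T cells were treated for 8 hours and receptor heterodimerisation was detected through reconstitution of a fluorescent reporter split between ER-alpha and ER-beta ligand-binding domains. Activity was analysed as gain of signal against DMSO.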
T1 sequence (P03372 whole entry, looked up, the tested form may be a part): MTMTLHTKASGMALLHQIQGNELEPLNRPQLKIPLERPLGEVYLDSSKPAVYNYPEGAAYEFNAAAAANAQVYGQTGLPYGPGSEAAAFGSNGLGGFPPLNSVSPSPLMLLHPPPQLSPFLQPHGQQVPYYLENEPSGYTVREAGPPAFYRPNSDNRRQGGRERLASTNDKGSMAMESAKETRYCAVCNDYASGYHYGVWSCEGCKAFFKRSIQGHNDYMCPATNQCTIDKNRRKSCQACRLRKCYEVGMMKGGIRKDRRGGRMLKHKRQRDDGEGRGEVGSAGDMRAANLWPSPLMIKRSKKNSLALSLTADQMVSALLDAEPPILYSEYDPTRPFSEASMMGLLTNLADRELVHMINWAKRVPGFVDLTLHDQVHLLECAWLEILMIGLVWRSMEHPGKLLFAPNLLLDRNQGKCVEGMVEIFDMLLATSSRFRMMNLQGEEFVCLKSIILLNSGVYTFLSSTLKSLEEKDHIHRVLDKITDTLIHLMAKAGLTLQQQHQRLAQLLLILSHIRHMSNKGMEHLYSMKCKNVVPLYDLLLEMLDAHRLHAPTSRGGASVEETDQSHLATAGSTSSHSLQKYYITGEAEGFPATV
T1 sequence (Q92731 whole entry, looked up, the tested form may be a part): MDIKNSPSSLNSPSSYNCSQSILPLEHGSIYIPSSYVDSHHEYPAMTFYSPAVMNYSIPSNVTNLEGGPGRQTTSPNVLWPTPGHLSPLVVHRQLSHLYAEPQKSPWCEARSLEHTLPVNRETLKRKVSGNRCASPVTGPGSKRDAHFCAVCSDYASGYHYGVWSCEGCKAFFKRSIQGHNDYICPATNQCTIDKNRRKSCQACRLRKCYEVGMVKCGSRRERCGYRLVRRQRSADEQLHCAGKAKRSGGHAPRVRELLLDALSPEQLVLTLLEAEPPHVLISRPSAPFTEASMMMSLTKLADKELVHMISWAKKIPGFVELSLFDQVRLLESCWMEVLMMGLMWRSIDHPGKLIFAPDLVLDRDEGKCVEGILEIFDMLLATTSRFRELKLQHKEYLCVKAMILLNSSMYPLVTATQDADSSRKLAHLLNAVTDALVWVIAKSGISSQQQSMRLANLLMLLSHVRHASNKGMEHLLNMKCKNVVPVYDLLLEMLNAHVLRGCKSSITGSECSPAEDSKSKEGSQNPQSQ

The target of assay [2] is T1, Estrogen receptor (Homo sapiens) + Estrogen receptor beta (Homo sapiens). The assay is described as follows: OT_ER_ERaERb_1440: Odyssey Thera (OT) 24-hour HEK293T Protein-Complementation Assay for Estrogen Receptor-alpha/-beta Homodimer (AID 2283356).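 Further: heteromer of ER alpha and ER beta binding domains; hits raise reporter fluorescence and both agonists and antagonists give an increase.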 The essentials:
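24 h exposure; HEK293T PCA cells with ERα/ERβ LBD fragments; signal rise in nuclear or whole-cell fluorescence over vehicle.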

The target of assay [3] is human Peroxisome Proliferator-activated Receptor alpha (PPARa), PPARA (gene 5465) (UniProt Q07869). The assay can be described thus: NVS_NR_hPPARa: NovaScreen (NVS) Nuclear Receptor Binding Assay for human Peroxisome Proliferator-activated Receptor alpha (PPARa) (AID 2283359).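 Further: activity means loss of TR-FRET signal versus DMSO baseline.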 Summed up: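 Cell-free TR-FRET binding assay with extracted PPARα protein, read 1 h after dosing. Primary screen in duplicate at 25 uM, with actives retested in concentration series. Loss of signal versus DMSO.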
Sequence of human Peroxisome Proliferator-activated Receptor alpha (PPARa), PPARA (gene 5465) (Q07869 whole entry, looked up): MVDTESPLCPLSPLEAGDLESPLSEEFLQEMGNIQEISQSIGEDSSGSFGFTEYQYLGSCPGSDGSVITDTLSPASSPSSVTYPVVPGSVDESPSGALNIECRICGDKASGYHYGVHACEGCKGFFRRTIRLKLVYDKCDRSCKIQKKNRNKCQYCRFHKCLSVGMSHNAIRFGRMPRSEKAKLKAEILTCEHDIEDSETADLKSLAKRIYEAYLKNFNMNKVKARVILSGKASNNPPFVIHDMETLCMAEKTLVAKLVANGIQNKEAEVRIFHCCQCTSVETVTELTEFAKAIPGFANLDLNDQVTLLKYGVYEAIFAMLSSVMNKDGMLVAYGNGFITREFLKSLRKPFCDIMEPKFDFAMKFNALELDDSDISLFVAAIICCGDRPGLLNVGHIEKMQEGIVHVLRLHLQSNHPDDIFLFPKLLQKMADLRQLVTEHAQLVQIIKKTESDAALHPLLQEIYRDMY

Assay [4] deals with guinea pig Dopamine Transporter (DAT), gene 100714898. The assay can be described thus: NVS_TR_gDAT: NovaScreen (NVS) Transporter Assay for guinea pig Dopamine Transporter (DAT) (AID 2283369).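 Further: active compounds lower bound radioligand signal relative to DMSO.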 The essentials:
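Primary pass: duplicate wells at 25 uM, threshold e.g. 30% inhibition. Follow-up: singleton concentration-response, highest 50 uM. Radioligand binding on guinea pig striatal membranes, 2 h, filtration scintillation detection.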

Assay [5] deals with Estrogen receptor (Homo sapiens) (UniProt P03372). The assay can be described thus: OT_ER_ERaERa_0480: Odyssey Thera (OT) 8-hour HEK293T Protein-Complementation Assay for Estrogen Receptor-alpha/-alpha Homodimer (AID 2283351).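 Further: rise in fluorescence from reassembled reporter fragments on ERα LBD homodimer in nucleus or whole cell.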 Summed up:
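Binding reporter in which dimerisation of ERα LBD (aa 310-547) fusions reconstitutes a fluorescent reporter in HEK293T cells. Compounds incubated 8 h; mean fluorescence intensity increase versus DMSO scored.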

Assay [6] addresses Androgen Receptor/SRC-1 Co-activator, AR (gene 367) (UniProt P10275). The assay is described as follows: OT_AR_ARSRC1_0480: Odyssey Thera (OT) 8-hour HEK293T Protein-Complementation Assay for Androgen Receptor/SRC-1 Co-activator (AID 2283354).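 Further: hits raise the complementation signal above DMSO so AC50 marks enhancers.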 The essentials:
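HEK293T cells stably expressing AR and SRC-1 fused to Venus YFP fragments, imaged 8 h after dosing. Complementation fluorescence scored as nuclear/cytoplasmic ratio at 488 nm in at least 400 cells per image; gain fitted versus DMSO.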

In assay [7] the target is Estrogen receptor beta (Homo sapiens) (UniProt Q92731). The assay is described as follows: OT_ER_ERbERb_0480: Odyssey Thera (OT) 8-hour HEK293T Protein-Complementation Assay for Estrogen Receptor-beta/-beta Homodimer (AID 2283357).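 Further: active means signal gain over DMSO baseline.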 Summed up:
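Fluorescence intensity, nuclear for agonists and nuclear plus cytoplasmic for antagonists, was quantified by laser scanning cytometry versus vehicle after 8 h treatment. The cells were HEK293T stably carrying ER beta LBD fragment-complementation partners.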

A further assay addresses PGR (gene 5241) (UniProt P06401). The assay is described as follows: NVS_NR_hPR: NovaScreen (NVS) Nuclear Receptor Binding Assay for human Progestron Receptor (PR) (AID 2283360).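 Further: active means loss of bound radioligand signal versus DMSO baseline.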 Summed up: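 Cell-free radioligand binding using receptor protein extracted from T47D cells, read by scintillation counting 18 hours after dosing. Loss of signal relative to DMSO baseline indicates displacement; primary screen single concentration 25 uM in duplicate, actives followed in concentration series.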

Assay [8] has as its target Retinoic acid receptor alpha (Homo sapiens) (UniProt P10276). The assay can be described thus: NVS_NR_hRARa_Agonist: NovaScreen (NVS) Nuclear Receptor Binding Assay for human Retinoic Acid Alpha Receptor Agonism (RAR) (AID 2283361). The essentials: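 Cell-free TR-FRET binding readout with extracted receptor protein, read 2 hours after dosing; gain-of-signal fitted relative to DMSO. Screened in duplicate at 25 uM, actives then run in concentration-response.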

Assay [9] deals with Peroxisome proliferator-activated receptor gamma (Homo sapiens) (UniProt P37231). The assay is described as follows: NVS_NR_hPPARg: NovaScreen (NVS) Nuclear Receptor Binding Assay for human Peroxisome Proliferator-activated Receptor gamma (PPARg) (AID 2283370). Summed up:
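Extracted receptor protein, cell-free; compound incubated 2 h then fluorescence polarization read. Baseline: DMSO. Actives from 25 uM duplicate screen re-run across concentrations.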

The target in assay [10] is human Dopamine Transporter (DAT), SLC6A3 (gene 6531) (UniProt Q01959). The assay is described as follows: NVS_TR_hDAT: NovaScreen (NVS) Transporter Assay for human Dopamine Transporter (DAT) (AID 2283374).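 Further: activity means loss of bound radioligand signal relative to DMSO.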 The essentials:
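Cell-free radioligand displacement binding at human DAT, 1 h after dosing, with filtration and scintillation counting. Primary screen in duplicate at 25 uM, actives then in concentration series. Loss of bound signal versus DMSO scored.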

In assay [11] the target is human Thyroid Receptor Alpha (TRa), THRA (gene 7067) (UniProt P10827). The assay can be described thus: NVS_NR_hTRa_Antagonist: NovaScreen (NVS) Nuclear Receptor Binding Assay for human Thyroid Receptor Alpha Antagonism (TRa) (AID 2283362). The essentials: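 In this biochemical format, receptor protein is dosed with chemical and read after 1 hour via AlphaLISA. Decreases from the DMSO baseline indicate antagonist activity; screening used 25 uM in duplicate before concentration-response confirmation.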

The target in assay [12] is Glucocorticoid receptor (Homo sapiens) (UniProt P04150). The assay is described as follows: NVS_NR_hGR: NovaScreen (NVS) Nuclear Receptor Binding Assay for human Glucocorticoid Receptor (GR) (AID 2283363).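 On AC50: activity is loss of specific radioligand binding signal relative to DMSO.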 Summed up: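 Cell-free radioligand displacement assay on extracted human GR, read 16 h after dosing by filter-based scintillation counting. Screened in duplicate at 25 uM, then concentration series for actives; loss of signal versus DMSO baseline.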
Sequence of Glucocorticoid receptor (Homo sapiens) (P04150 whole entry, looked up): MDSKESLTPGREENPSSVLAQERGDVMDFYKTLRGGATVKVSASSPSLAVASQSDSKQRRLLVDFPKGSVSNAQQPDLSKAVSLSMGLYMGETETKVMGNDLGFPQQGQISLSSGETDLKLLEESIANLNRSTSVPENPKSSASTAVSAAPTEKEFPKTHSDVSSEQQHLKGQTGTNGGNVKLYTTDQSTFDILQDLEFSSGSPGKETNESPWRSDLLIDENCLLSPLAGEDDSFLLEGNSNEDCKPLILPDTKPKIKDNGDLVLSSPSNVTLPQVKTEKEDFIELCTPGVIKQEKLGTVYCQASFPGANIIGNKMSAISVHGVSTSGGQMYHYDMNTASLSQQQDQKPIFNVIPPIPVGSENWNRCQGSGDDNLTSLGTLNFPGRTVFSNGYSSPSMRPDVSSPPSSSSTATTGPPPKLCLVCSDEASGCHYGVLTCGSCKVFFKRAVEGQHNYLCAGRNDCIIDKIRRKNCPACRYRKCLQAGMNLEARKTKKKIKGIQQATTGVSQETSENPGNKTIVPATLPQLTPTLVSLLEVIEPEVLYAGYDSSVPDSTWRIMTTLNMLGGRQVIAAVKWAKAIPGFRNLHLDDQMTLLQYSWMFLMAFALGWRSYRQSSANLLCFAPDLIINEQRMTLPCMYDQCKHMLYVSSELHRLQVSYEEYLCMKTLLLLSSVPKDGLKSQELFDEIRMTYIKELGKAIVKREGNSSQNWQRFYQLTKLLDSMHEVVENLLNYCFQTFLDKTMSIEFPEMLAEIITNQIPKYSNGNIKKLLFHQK

For assay [13], the target named is Nuclear receptor subfamily 1 group I member 2 (Homo sapiens) (UniProt O75469). The assay is described as follows: NVS_NR_hPXR: NovaScreen (NVS) Nuclear Receptor Binding Assay for human Pregnane X Receptor (PXR) (AID 2283365).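 Further: a drop in FRET signal versus DMSO baseline means the compound binds.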 Summed up:
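Read-out: TR-FRET, human PXR, 2 h post-dosing, cell-free. Loss of signal vs DMSO taken as binding activity; 25 uM primary, concentration series secondary.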

In assay [14] the target is rat Androgen Receptor (AR), Ar (gene 24208) (UniProt P15207). The assay can be described thus: NVS_NR_rAR: NovaScreen (NVS) Nuclear Receptor Binding Assay for rat Androgen Receptor (AR) (AID 2283366). The essentials: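 Cell-free radioligand binding on extracts of prostate from testosterone-pretreated rats, read by filter-based scintillation counting 18 h after dosing. Loss of bound signal fitted positively versus DMSO; primary screen in duplicate at 25 uM, actives followed up in concentration series.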
Sequence of rat Androgen Receptor (AR), Ar (gene 24208) (P15207 whole entry, looked up): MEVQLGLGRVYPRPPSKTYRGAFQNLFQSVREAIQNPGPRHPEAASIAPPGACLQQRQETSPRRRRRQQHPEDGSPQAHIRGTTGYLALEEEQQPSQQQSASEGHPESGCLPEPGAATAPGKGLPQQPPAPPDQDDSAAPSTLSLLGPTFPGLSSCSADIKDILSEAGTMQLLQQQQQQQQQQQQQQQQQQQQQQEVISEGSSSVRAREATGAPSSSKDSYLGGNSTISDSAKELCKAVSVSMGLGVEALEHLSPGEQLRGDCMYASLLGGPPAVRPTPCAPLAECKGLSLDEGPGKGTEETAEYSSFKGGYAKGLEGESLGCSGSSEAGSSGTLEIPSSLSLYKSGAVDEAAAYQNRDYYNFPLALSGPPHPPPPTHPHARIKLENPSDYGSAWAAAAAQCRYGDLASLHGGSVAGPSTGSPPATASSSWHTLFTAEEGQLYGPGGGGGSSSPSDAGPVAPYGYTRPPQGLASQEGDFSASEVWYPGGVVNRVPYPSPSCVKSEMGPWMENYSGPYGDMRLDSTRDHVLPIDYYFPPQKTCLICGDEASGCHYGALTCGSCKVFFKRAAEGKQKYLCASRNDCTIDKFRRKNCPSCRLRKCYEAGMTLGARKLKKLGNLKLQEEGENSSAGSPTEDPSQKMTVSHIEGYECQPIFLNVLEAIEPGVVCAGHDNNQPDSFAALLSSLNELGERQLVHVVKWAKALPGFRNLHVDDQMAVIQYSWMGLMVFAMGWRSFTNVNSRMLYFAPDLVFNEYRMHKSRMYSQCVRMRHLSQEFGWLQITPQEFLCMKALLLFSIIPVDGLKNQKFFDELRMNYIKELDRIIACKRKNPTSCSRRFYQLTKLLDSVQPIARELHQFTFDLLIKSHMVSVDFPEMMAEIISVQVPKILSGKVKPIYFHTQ

Results filed as inconclusive are left out. The source made the active and inactive calls. How the source made its calls: active means hit-call score of the fitted dose curve at least 0.9, where 1 is the maximum; inconclusive means response in the unintended direction; inactive means score below 0.9.

Sequence of Peroxisome proliferator-activated receptor gamma (Homo sapiens) (P37231 whole entry, looked up): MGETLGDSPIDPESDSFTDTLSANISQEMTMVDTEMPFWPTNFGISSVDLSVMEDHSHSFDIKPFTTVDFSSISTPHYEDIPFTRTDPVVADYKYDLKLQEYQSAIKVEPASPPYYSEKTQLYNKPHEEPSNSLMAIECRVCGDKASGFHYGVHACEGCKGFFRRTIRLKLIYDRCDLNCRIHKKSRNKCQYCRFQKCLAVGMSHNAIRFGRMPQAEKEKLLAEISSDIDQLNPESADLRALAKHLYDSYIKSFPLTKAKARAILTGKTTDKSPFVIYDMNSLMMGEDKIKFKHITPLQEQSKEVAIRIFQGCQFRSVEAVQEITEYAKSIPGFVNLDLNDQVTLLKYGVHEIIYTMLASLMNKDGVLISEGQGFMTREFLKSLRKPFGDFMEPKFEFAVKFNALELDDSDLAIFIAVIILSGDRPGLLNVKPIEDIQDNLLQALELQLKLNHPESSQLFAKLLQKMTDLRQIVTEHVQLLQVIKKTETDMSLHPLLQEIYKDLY
Sequence of Estrogen receptor beta (Homo sapiens) (Q92731 whole entry, looked up, the tested form may be a part): as the sequence (Q92731 whole entry, looked up, the tested form may be a part) above
Sequence of Androgen Receptor/SRC-1 Co-activator, AR (gene 367) (P10275 whole entry, looked up, the tested form may be a part): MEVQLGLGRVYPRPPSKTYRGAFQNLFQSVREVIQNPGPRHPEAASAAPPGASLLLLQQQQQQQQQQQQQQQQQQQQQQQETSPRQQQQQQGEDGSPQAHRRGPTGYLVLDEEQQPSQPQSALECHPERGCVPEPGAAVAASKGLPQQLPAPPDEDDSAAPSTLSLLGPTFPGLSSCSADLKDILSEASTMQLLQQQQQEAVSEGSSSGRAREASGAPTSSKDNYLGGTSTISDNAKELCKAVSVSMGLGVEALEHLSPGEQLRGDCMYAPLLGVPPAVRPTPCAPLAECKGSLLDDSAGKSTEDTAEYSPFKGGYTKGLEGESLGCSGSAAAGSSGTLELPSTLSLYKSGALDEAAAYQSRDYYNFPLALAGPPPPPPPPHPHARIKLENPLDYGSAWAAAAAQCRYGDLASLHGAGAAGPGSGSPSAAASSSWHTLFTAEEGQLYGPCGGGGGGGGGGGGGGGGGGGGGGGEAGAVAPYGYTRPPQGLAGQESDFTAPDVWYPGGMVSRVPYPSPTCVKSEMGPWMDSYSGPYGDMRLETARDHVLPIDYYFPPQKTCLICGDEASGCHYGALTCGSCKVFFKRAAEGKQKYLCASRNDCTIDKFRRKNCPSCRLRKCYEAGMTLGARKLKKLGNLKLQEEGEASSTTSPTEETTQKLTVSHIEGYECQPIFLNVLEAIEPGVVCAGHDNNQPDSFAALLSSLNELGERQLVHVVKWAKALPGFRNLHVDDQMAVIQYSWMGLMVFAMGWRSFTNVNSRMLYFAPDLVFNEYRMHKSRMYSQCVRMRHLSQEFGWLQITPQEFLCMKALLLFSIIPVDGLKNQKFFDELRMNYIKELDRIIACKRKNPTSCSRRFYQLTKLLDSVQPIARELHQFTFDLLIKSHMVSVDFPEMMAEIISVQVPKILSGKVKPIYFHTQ
Sequence of Estrogen receptor (Homo sapiens) (P03372 whole entry, looked up, the tested form may be a part): as the sequence (P03372 whole entry, looked up, the tested form may be a part) above

In the case of `N#CCCC(Br)(C#N)CBr` (stereo not given), the result in assay [1] and in [3] was inactive. Also, the values for the AC50 in assay [2] and in assay [4] were 11.8 µM (active) and 7.56 µM (active), respectively.
As for `O=C(O)COc1ccc(Cl)cc1`, the molecule was called inactive in assay [5], in [1] and in assay [2].
In the case of `O=C(N[C@H]1CN2CCC1CC2)c1ccc2c(c1)OCCO2`, the molecule was called inactive (in assay [6]; in [7]; in the assay with PGR (gene 5241); in assay [8]).
Turning to `Cc1cc(Cl)ccc1OC(C)C(=O)O` (stereo not given), the molecule was classed as inactive in assay [5], in [1], in assay [2], in assay [7] and in [9].
For `COC(=O)Nc1cccc(OC(=O)Nc2cccc(C)c2)c1`, the result in assay [7] was inactive.
As to `CC(C)N(C(=O)CCl)c1ccccc1`, the molecule was called inactive in assay [5], in assay [1], in [6], in [2], in assay [7] and in assay [9]. For the same molecule, the values for the AC50 in assay [4] and in assay [10] were 11.8 µM (active) and 11.1 µM (active), respectively.
As for `CC1(C)[C@H](C(=O)O[C@H](C#N)c2cccc(Oc3ccccc3)c2)[C@@H]1/C=C(\Cl)C(F)(F)F`, the call in [7] was inactive.
For the molecule `O=S1(=O)OC(c2cc(Br)c(O)c(Br)c2)(c2cc(Br)c(O)c(Br)c2)c2ccccc21`, the molecule was classed as inactive in assay [5], in assay [6] and in assay [2]. For the same molecule, the AC50 is 15.2 µM (active) in [1]; 46.5 µM (active) in assay [7]; 4.18 µM (active) in assay [11]; 0.426 µM (active) in assay [12]; 5.92 µM (active) in assay [13]; 3.11 µM (active) in assay [14]. For the same molecule, the half-maximal activity concentration (AC50) in assay [9] was 2.87 µM (active).
On to `CC(=Cc1ccccc1)[N+](=O)[O-]`, for which the molecule was classed as inactive in assay [5], in assay [1], in [2], in assay [7] and in assay [9]. Moreover, in [6], the AC50 was 18 µM (active).
Take `O=C1c2ccccc2C(=O)C1C(=O)C(c1ccccc1)c1ccc(Cl)cc1` (stereo not given): the molecule was called inactive in assay [5] and in [3]. Further, the AC50 was 30 µM (active) in [6], 3.72 µM (active) in assay [12], 4.96 µM (active) in [14] and 16.2 µM (active) in assay [9].
As to `O=C(O)COc1cc(Cl)c(Cl)cc1Cl`, the result in assay [6] was inactive. In addition, in assay [9], the AC50 was 7.47 µM (active).
In the case of `Oc1c(Br)cc(Br)cc1Br`, the outcome in assay [5], in assay [1], in assay [2], in [7] and in assay [9] was inactive.
Turning to `CCOc1ccc(N)cc1`, the call in assay [5], in assay [1], in assay [2] and in assay [7] was inactive.
As to `CNC(=O)O/N=C/C(C)(C)S(C)(=O)=O`, the molecule was called inactive in assay [5], in [1], in assay [2] and in [7].
With `O=[N+]([O-])c1ccc(Cl)c([N+](=O)[O-])c1`, the molecule was classed as inactive in [5], in assay [3] and in [9]. Besides, the AC50 in [6] was 15 µM (active); in [12], 4.52 µM (active); in assay [14], 3.07 µM (active).
In the case of `CC(O)(CS(=O)(=O)c1ccc(F)cc1)C(=O)Nc1ccc(C#N)c(C(F)(F)F)c1` (stereo not given), the result in assay [5], in assay [1], in assay [7], in assay [12] and in assay [13] was inactive. In assay [2], the AC50 was 5.63 µM (active).

For orientation: AC50 means the concentration giving half of the maximal activity seen.
